# Laboratory results as given in the supplement of paper PMC9135407.
# Several values for one entry are separate records, joined by “and”; a condition that tells them apart may be missing. Equal entries are not always repeated. Structures can show the parent of a compound that is named as a salt. Out of some 5,800 compounds screened, about 620 (11%) showed activity. What follows is part of a selection rich in actives, with near analogues and random picks from the rest. A number with no mark means an inactive call.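 How the source made its calls: active = score above a cut-off or among the top three wells of a plate; in these data no inactive exceeds 0.85.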
# Tested on: primary human hepatic stellate cells (donor 1)
# Assay: scaled lipid accumulation score (0 = DMSO-like, 1 = nortriptyline-like); higher = stronger HSC inactivation (lipid re-accumulation), active = hit call of the paper
# Conditions: 48 h
# [1] = library stock concentration: 1 mM
# [2] = library stock concentration: 3.33 mM
# [3] = library stock concentration: 10 mM
# [4] = library stock concentration: 80 uM
# [5] = library stock concentration: 400 uM
# [6] = library stock concentration: 2 mM
compound,measurement,setting,value
"CCCCC/C=C\C/C=C\C/C=C\CCCC/C=C\CCC(=O)O [cis-4,10,13,16-Docosatetraenoic Acid]",scaled lipid accumulation score,[1],≤ 0
CCCCC[C@H](O)/C=C/[C@H]1[C@H](O)CC(=O)[C@@H]1C/C=C\CCCC(=O)OC [Prostaglandin E2 methyl ester],scaled lipid accumulation score,[1],≤ 0
C[C@@H](NCCCc1cccc(C(F)(F)F)c1)c1cccc2ccccc12 [Cinacalcet HCl],scaled lipid accumulation score,[2],0.207
same,scaled lipid accumulation score,[3],0.351
O=C1CC(=O)c2c(Cl)c(Cl)c(Cl)c(Cl)c21,scaled lipid accumulation score,[2],≤ -0.009
same,scaled lipid accumulation score,[3],0.011
CC(C)n1cnc2c(NCc3ccccc3)nc(NCCO)nc21 [N9-Isopropylolomoucine],scaled lipid accumulation score,library stock concentration: 15.3 mM,≤ -0.012
CC(C)n1cnc2c(NCCc3ccc(O)cc3)nc(-c3csc4ccccc34)nc21 [StemRegenin 1 (SR1)] [listing 1 of 2 here],scaled lipid accumulation score,[2],≤ 0
CC(C)n1cnc2c(NCCc3ccc(O)cc3)nc(-c3csc4ccccc34)nc21 [StemRegenin 1 (SR1)] [listing 2 of 2 here],scaled lipid accumulation score,[3],0.919 (active)
CC\C=C/C=C/C=C/C=C\CCCCCCCC(=O)O [cis-Parinaric Acid],scaled lipid accumulation score,[1],0.028
CC(C)Oc1ccc(C(=O)c2ccc(NC3=NCCN3)cc2)cc1,scaled lipid accumulation score,[1],0.073
CC(=O)Nc1nc2c(Oc3cc(-c4ccc(C(F)(F)F)cc4)ncn3)cccc2s1,scaled lipid accumulation score,[2],≤ -0.009
same,scaled lipid accumulation score,[3],0.221
COc1ccc(F)c(F)c1C(=O)c1cnc(NC2CCN(S(C)(=O)=O)CC2)nc1N,scaled lipid accumulation score,[2],0.082
same,scaled lipid accumulation score,[3],0.057
CN1CCC(Nc2ncc3ncnc(Nc4ccc(F)c(Cl)c4)c3n2)CC1.Cl.Cl [BIBX 1382 dihydrochloride],scaled lipid accumulation score,[3],1.61 (active)
CCN(CC)CC1CCN(c2ncc3ncnc(Nc4ccc(F)c(Cl)c4)c3n2)CC1.Cl.Cl [BIBU 1361 dihydrochloride],scaled lipid accumulation score,[3],1.06 (active)
COc1ccc(CC(=O)NC(/N=C(\NC#N)Nc2cccc3ncccc23)C(C)(C)C)cc1OC (stereo not given),scaled lipid accumulation score,[3],0.014
O=C(O[C@@H]1Cc2c(O)cc(O)cc2O[C@@H]1c1cc(O)c(O)c(O)c1)c1cc(O)c(O)c(O)c1 [Epigallocatechin gallate],scaled lipid accumulation score,[4],≤ 0
same,scaled lipid accumulation score,[5],≤ 0
same,scaled lipid accumulation score,[6],≤ 0
same,scaled lipid accumulation score,[3],≤ 0
O=C(O[C@@H]1Cc2c(O)cc(O)cc2O[C@@H]1c1cc(O)c(O)c(O)c1)c1cc(O)c(O)c(O)c1 [(-)-Epigallocatechin Gallate],scaled lipid accumulation score,[1],≤ 0
Oc1nc(-c2ccc(C(F)(F)F)cc2)nc2c1CSCC2,scaled lipid accumulation score,[1],≤ 0
same,scaled lipid accumulation score,[2],≤ 0
same,scaled lipid accumulation score,[3],≤ 0 and 0.004
c1ccc(Cn2c(-c3ccc(OCC(C4CCNCC4)n4c(-c5ccccc5)nc5ccccc54)cc3)nc3ccccc32)cc1 (stereo not given) [Deltarasin],scaled lipid accumulation score,[2],0.766
same,scaled lipid accumulation score,[3],0.104
O=c1[nH]c(=S)[nH]c(-c2ccccc2)c1Cc1c(O)ccc2ccccc12 [Cambinol],scaled lipid accumulation score,[3],0.124
Cc1nc(Nc2n[nH]c3c2CN(C(=O)N[C@H](CN(C)C)c2ccccc2)C3(C)C)c2sccc2n1 [listing 1 of 2 here],scaled lipid accumulation score,[3],0.887 (active)
CC(C)CC(=O)Nc1n[nH]c2c1CN(C(=O)C1CCN(C)CC1)C2(C)C,scaled lipid accumulation score,[4],≤ 0
same,scaled lipid accumulation score,[5],0.21
same,scaled lipid accumulation score,[6],0.029
same,scaled lipid accumulation score,[2],0.199
same,scaled lipid accumulation score,[3],≤ 0 and 0.015
Cc1nc(Nc2n[nH]c3c2CN(C(=O)N[C@H](CN(C)C)c2ccccc2)C3(C)C)c2sccc2n1 [listing 2 of 2 here],scaled lipid accumulation score,[4],≤ -0.016
same,scaled lipid accumulation score,[5],0.092
same,scaled lipid accumulation score,[6],0.522
same,scaled lipid accumulation score,[2],≤ -0.009
same,scaled lipid accumulation score,[3],0.594
Cc1nn(C)c(COc2ccc(N3CCN(S(=O)(=O)N(C)C)CC3)cc2)c1-c1cccc2c(CCCOc3cccc4ccccc34)c(C(=O)O)n(CCN3CCOCC3)c12,scaled lipid accumulation score,[4],≤ -0.001
same,scaled lipid accumulation score,[5],≤ -0.001
same,scaled lipid accumulation score,[6],≤ -0.001
same,scaled lipid accumulation score,[3],≤ -0.001
CCCCCCCCCCCCCCCCCCN(CCCCCCCCCCCCCCCCCC)CCCN(CCO)CCO [Avridine],scaled lipid accumulation score,[3],≤ 0
N[C@@H](Cn1ccc(=O)c(O)c1)C(=O)O [L-Mimosine from Koa hoale seeds],scaled lipid accumulation score,[3],≤ 0
Cl.c1cc(OCCN2CCCCC2)cc(-c2n[nH]c3ccc(-c4nc[nH]n4)cc23)c1,scaled lipid accumulation score,[3],1.28 (active)
O=C(c1ccc(OCCN2CCCCC2)cc1)c1c(-c2ccc(O)cc2)sc2cc(O)ccc12 [Raloxifene hydrochloride],scaled lipid accumulation score,,0.032
same,scaled lipid accumulation score,[3],0.661 and 0.376
c1ccc(-c2nn3c(c2-c2ccnc4cc(OCCN5CCOCC5)ccc24)CCC3)nc1,scaled lipid accumulation score,[4],≤ -0.001
same,scaled lipid accumulation score,[5],≤ -0.001
same,scaled lipid accumulation score,[6],≤ -0.001
same,scaled lipid accumulation score,[3],≤ -0.001
O=C(OCCN1CCCCC1)c1c[nH]c2ccccc12,scaled lipid accumulation score,[3],0.289
c1cc(OCCN2CCCCC2)cc(-c2n[nH]c3ccc(-c4nnc[nH]4)cc23)c1,scaled lipid accumulation score,[4],≤ -0.016
same,scaled lipid accumulation score,[5],≤ -0.016 and ≤ -0.005
same,scaled lipid accumulation score,[6],≤ -0.016 and 0.022
O=C(c1ccc(OCCN2CCCCC2)cc1)c1c(-c2ccc(O)cc2)sc2cc(O)ccc12 [Raloxifene HCl],scaled lipid accumulation score,[2],≤ 0
same,scaled lipid accumulation score,[3],0.575
c1cc(OCCN2CCCCC2)cc(-c2n[nH]c3ccc(-c4ncn[nH]4)cc23)c1,scaled lipid accumulation score,[3],1.72 (active)
O=C(c1ccc(OCCN2CCCCC2)cc1)c1c(-c2ccc(O)cc2)sc2cc(O)ccc12,scaled lipid accumulation score,[3],0.798
CCCCC[C@H](O)/C=C/C1=C(C/C=C\CCCC(=O)O)C(=O)CC1 [Prostaglandin B2],scaled lipid accumulation score,[1],≤ 0 and ≤ -0.021
CC(=N)NCCCC[C@H](N)C(=O)O [L-NIL hydrochloride],scaled lipid accumulation score,[3],0.025
CCCCCCCCCCCC(=O)c1nc2ncccc2o1,scaled lipid accumulation score,[1],≤ 0
CCCCC/C=C\C/C=C\CCCCCCCC(=O)NCC(=O)O [N-linoleoylglycine],scaled lipid accumulation score,[1],≤ -0.021
